In the supplement of paper PMC10338343:
± gives the standard deviation.

System: MILI (PIWIL2) piRISC loaded with piRNA #1 (26 nt)
Assay: pre-steady-state target cleavage rate (min^-1); guide: piRNA #1 5'p-UGAGGUAGUAGGUUGUAUAGUAUCCA; MIWI and MILI are mouse PIWI proteins and EfPiwi is from a freshwater sponge; tags in brackets are library labels; higher = faster piRNA-guided slicing of the target
Conditions: auxiliary factor: 500 nM mouse GTSF1
Method in brief: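 Active affinity-purified piRISC (1 nM) loaded with one synthetic guide was mixed with a transcribed, DNA-blocked target RNA library (0.1 nM), with or without 500 nM GTSF1 partner protein, in HEPES–potassium acetate buffer at 33 °C for 0–8 or 0–960 min. Uncleaved targets were sequenced, normalised to depth and to weakly complementary targets, and pooled across three trials, with k3 capped at 0.0001 min^-1. The pre-steady-state cleavage rate was determined with a burst-and-steady-state fit.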

| Sequence | pre-steady-state target cleavage rate |
| --- | --- |
| GGAGACCUUACUAUUCAACGUACUACCUCA | 0.0187 ± 0.0035 |
| GGAGAGGAUACUAUAGAACCUACUUCCUCA | 0.00501 ± 0.0029 |
| GGAGACCUAUGUAUACAACCUACUACUCUCA | 0.117 ± 0.013 |
| GGAGACCUAUGAAUACAACCUCACUACCUCA | 0.00378 ± 0.0031 |
| GGAGACCUAUGAUUACAUCCUACUACCACA | 0.0105 ± 0.0035 |
| GGAGACCAUACUAUACAACCUAGUACCACA | 0.00768 ± 0.0041 |
| GGAGACCUAUGAUAUCAACUUACUACCUCA | 0.00319 ± 0.0027 |
| GGAGACCUUACUAUACAACGUAGUACCUCA | 0.015 ± 0.0045 |
| GGAGACCUAUGAUAUCAACCUACUAACCUCA | 0.00255 ± 0.0025 |
| GGAGACCUUACUAUAGCAACCUACUACCUCA | 0.127 ± 0.012 |
| GGAGACGAUACUAUUCAACCUAGUACCUCA | 0.0492 ± 0.01 |
| GGAGACCUAUGAUUACGACCUACUACCUCA | 0.00341 ± 0.003 |
| GGAGACCAUACUAUACAACCUACACCUCA | 0.00885 ± 0.0037 |
| GGAGACCUAUGAUAACAACCUACUACCGUCA | 0.00366 ± 0.0026 |
| GGAGUGCAUACUAAACAACCUACUACCUCA | 0.147 ± 0.011 |
| GGAGACCUAUCAAUACAACCAACUACCUCA | 0.00756 ± 0.0033 |
| GGAGACCUAUCUAUACAACCUACUCCCUCA | 0.0608 ± 0.0097 |
| GGAGACCUUACUAUACAUCCUACUACCUCA | 0.292 ± 0.024 |
| GGAGACCUAUGUAAACAACCUACUACGUCA | 0.00279 ± 0.0027 |
| GGAGACCUAUGAUUACAACCGUACUACCUCA | 0.00334 ± 0.0031 |

| Sequence | pre-steady-state target cleavage rate |
| --- | --- |
| GGAGACCAUACUUUACAACCUACUAGCUCA | 0.0628 ± 0.015 |
| GGAGACCUAUGUAUACAACUUACUACCUCA | 0.0134 ± 0.0024 |
| GGAGACCUAUGAUAUGAACCUACUAUCUCA | < 0.0001 |
| GGAGACCUAACUAUAGAACCUACUACCUGA | 0.0124 ± 0.008 |
| GGAGACCUUACUAUACAACCUACGUACCUCA | 0.0918 ± 0.0092 |
| GGAGACCUAUGUAUACAACCUACGUACCUCA | 0.0295 ± 0.0083 |
| GGAGACCUAUGGAUACAACCUACUACCUCA | 0.0189 ± 0.0046 |
| GGAGACCUAUGAUUUACAACCUACUACCUCA | 0.00564 ± 0.003 |
| GGAGACCUAUGUAUAGAACCUACUACCUCA | 0.0559 ± 0.0092 |
| GGAGACCUAACUAUACUACCUACUAGCUCA | 0.0708 ± 0.021 |
| GGAGACCUUACAAUACUACCUACUACCUCA | 0.114 ± 0.013 |
| GGAGACGAUACUAAACAACCUACAACCUCA | 0.116 ± 0.013 |
| GGAGACCUAUGUAUACAAGGUACUACCUCA | 0.0261 ± 0.0047 |
| GGAGACCUUACUAUACAUCCUACUAGCUCA | 0.2 ± 0.024 |
| GGAGACCUAUGUAUACAUGCUACUACCUCA | 0.0469 ± 0.007 |
| GGAGACCUAUGAUUACUACCUACUACCUCA | 0.00306 ± 0.0021 |
| GGAGACCUUACUAUACAACCUACUACCCA | 0.0955 ± 0.016 |
| GGAGACCUAAGUAUACAAGCUACUACCUCA | 0.124 ± 0.011 |
| GGAGACCUAUGAUAUGUUGGUAUACCUCA | < 0.0001 |
| GGAGACCUAUCUAUACAACCUACUACCUGCA | 0.103 ± 0.014 |
